Results from PubChem BioAssay AID651804 (National Center for Advancing Translational Sciences (NCATS), 2012).
Among all 1,200 compounds or so, about 20 (2%) were called active. Inconclusive results (about 23%) are left out. Calls come from the whole dose curve; as a rule, active = well fitted inhibition curve with a large enough effect; inconclusive = small, poorly fitted or top-dose-only effect; inactive = no such curve, though single readings can be large or run the other way. The full list was thinned out, with actives kept by preference.

Target: Transcriptional regulator ERG (Homo sapiens) (UniProt P11308)
Sequence (P11308 whole entry, looked up): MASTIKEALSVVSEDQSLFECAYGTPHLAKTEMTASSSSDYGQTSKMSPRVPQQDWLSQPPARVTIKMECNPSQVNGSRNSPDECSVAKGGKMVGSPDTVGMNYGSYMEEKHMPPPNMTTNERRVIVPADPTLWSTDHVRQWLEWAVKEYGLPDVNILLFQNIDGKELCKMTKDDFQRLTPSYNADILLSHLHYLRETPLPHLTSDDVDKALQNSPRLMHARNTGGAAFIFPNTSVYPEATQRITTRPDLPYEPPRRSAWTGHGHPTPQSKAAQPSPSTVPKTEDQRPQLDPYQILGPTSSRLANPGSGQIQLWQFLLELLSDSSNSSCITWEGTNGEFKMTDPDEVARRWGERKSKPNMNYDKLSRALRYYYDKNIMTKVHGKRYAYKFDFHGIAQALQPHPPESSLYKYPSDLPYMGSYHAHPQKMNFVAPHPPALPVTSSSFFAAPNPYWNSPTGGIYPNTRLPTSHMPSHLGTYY
Assay: qHTS for Small Molecule Inhibitors of the ERG Ets/DNA interaction: HTRF assay against cherry picks
Conditions: His-ERG Ets domain with biotin-DNA; series mostly up to 154 µM; activity change, negative = inhibition: at the top concentration
Source text: The Ets family of proteins is a family of ~30 conserved transcription factors defined by the presence of an ~85 amino acid domain referred to as the Ets domain, which mediates sequence-specific DNA binding to a core DNA element GGAA/T.The Ets family member ERG has been linked to several neoplasms. […] More extensive studies of the effects of over-expression of ERG in prostate cells have recently been carried out and have shown that over-expression of ERG results in increased invasion. […] We will carry out a high throughout screen to identify inhibitors of the interaction between ERG and DNA using a fluorescence polarization (FP) assay with a His-tagged ERG Ets domain and fluorescently-labeled DNA probes to develop small molecule inhibitors of this interaction as probes to test this hypothesis and lay the groundwork for the development of targeted therapies against ERG. This is the counterscreen against the cherry picks. NIH Molecular Libraries Probe Production Network [MLPCN] NIH Chemical Genomics Center [NCGC] Grant: NS066464 PI Name: John Bushweller, University of Virgina
2 ul of protein solution (200 nM ERG domain in 300mM KCl, 50mM Tris-HCl, 1mM EDTA, 1mM DTT, pH 7.5); 20 nl Control plate and compound library plate; 2 ul of 200 nM biotin-DNA; incubate for 10 min at RT; 1 ul of anti-His antibody conjugated to the long-life fluorescent cryptate donner […] (5ng/ul) and streptavidin conjugated to the acceptor compound […] (0.2 ng/ul) mix; incubate 10 min and measure FRET (Excitation = 320 nm, Emission = 615, 665 nm).
Potency is the fitted concentration of half-maximal effect.

Activity change, negative = inhibition, inactive:
CCOC(=O)CC1C(=O)NCCN1C(=O)c1c(F)cccc1F (configuration not stated) -22.2%
CCCn1c(=O)c(C(=O)NNS(=O)(=O)c2ccc(C)cc2)c(O)c2ccccc21 -38.8%
C[C@H](NC(=O)[C@@H]1Cc2ccccc2CN1C(=O)OC(C)(C)C)C(=O)NC1CCCCC1 -5.84%
Cc1cc(C(=O)COC(=O)C23CC4CC(CC(O)(C4)C2)C3)c(C)n1C -28.2%
Cc1cc(N)ccc1-n1c(C)ccc1C -13.7%
O=C(C[C@H]1C/C=C\CC[C@@H](Cc2ccc(F)cc2)C(=O)OC[C@H]2CCCN2C1=O)N[C@H](CO)Cc1ccccc1 -13.8%
Cc1ccc(COC(=O)CCN=C2NS(=O)(=O)c3ccccc32)cc1 -23.1%
Cc1cc(C)nc(N2CCCC(C(=O)Nc3ccc(F)cc3)C2)n1 (configuration not stated) 0.212%
CC1(c2ccccc2Cl)NC(=O)N(CC(=O)Nc2ccccc2OC(F)F)C1=O (configuration not stated) -6.9%
COc1cc(SC)ccc1C(=O)NC(C)C -29%
O=C(CSC1=NCCS1)NC(NC(=O)CSC1=NCCS1)c1ccccc1 -23%
Cc1ccc2c(c1)N(CC(=O)NC1CCCc3ccccc31)C(=O)CO2 (configuration not stated) 4.19%
COc1ccc(OC)c(NC(=O)Cn2cnc3sc(C)c(S(=O)(=O)N4CCN(c5ccccc5OC)CC4)c3c2=O)c1 -7.8%
CS(=O)(=O)N(CC(=O)Nc1ccccc1)c1cccc(Cl)c1Cl 1.01%
NC(=O)c1ccccc1NCC(=O)c1ccc(F)cc1 -21.6%
Cc1nonc1C1CCCN1C(=O)c1cc(COc2ccc(F)cc2Cl)on1 (configuration not stated) -30.1%
N#Cc1c(SCc2c(Cl)cccc2Cl)nc(N)[nH]c1=S -36.5%
CCCC(=O)Nn1cnc2c(c1=O)C1(CCCCC1)Cc1ccccc1-2 -1.01%
CC(=O)Nc1ccc(S(=O)(=O)N2CCCC(C(=O)N3CCN(c4ccccc4)CC3)C2)cc1 (configuration not stated) -22.1%
COC(=O)C(CCSC)NC(=O)c1cc2c(n(-c3ccccc3)c1=O)CC(C)(C)CC2=O (configuration not stated) -23.7%
COc1cc(NC(=O)COC(=O)CNC(=O)C2CCCCC2)cc(OC)c1 -17.5%
COc1ccc([N+](=O)[O-])c(OC)c1C(=O)NC(=O)Nc1c(F)c(F)c(F)c(F)c1F -14.5%
COc1ccc(-c2n(CC(=O)OC3CC(C)CCC3C(C)C)c3ccccc3[n+]2C)cc1 (configuration not stated) -5.73%
CCN(C(=O)COC(=O)c1ccc(=O)n(Cc2ccccc2)n1)C1CCS(=O)(=O)C1 (configuration not stated) -38%
O=C(NCc1cccnc1)c1ccccc1-c1nc(-c2ccccc2)no1 -23.1%
COc1ccc(OCCCC(=O)Nc2cccc(C(C)=O)c2)cc1 -26.7%
CC(C)CCNC(=O)c1ccc2c(SCC(=O)O)c3c(nc2c1)CCCC3 -25.2%
CCOc1cc(NC(=S)NCC(C)C)c(OCC)cc1NC(=O)c1ccco1 -29%
Cc1ccc(N(CCCCN2C(=O)c3ccccc3C2=O)C(=O)c2ccc(Cl)s2)cc1 -1.7%
Cc1cc(S(=O)(=O)N2CCOCC2)ccc1OCC(=O)Nc1ccc(F)c(Cl)c1 -25.9%
Cc1cccc(C(=O)N[C@H](C(=O)Nc2ccc(C)c(S(=O)(=O)N(C)C)c2)C(C)C)c1 -14.5%
CCC(c1nnnn1Cc1ccc(F)cc1)N1CCN(C)CC1 (configuration not stated) -23.8%
CCN(CC)c1ccc([N+](=O)[O-])cc1C(=O)O -28%
O=C(CCc1c[nH]c2ccccc12)NCc1ccco1 -5.25%
COc1cc(CCC(=O)Nc2ccc(Br)c(C(F)(F)F)c2)cc(OC)c1OC -23.7%
COc1ccccc1NS(=O)(=O)c1ccc(C)c(NC(=O)c2c(C)noc2C)c1 -24.5%
Cc1ccc(S(=O)(=O)NC2CCCC(C(=O)O)C2)cc1 (configuration not stated) -6.9%
CC1(C)CC(=O)/C(=C\c2cccc([N+](=O)[O-])c2)C(C)(C)N1 -6.21%
Cc1sc2nc(CSC(C)C(=O)Nc3ccc(C(N)=O)cc3)[nH]c(=O)c2c1C (configuration not stated) -40.4%
Cc1cc(OCc2cc3c(cc2Cl)OCO3)c2c(C)cc(=O)oc2c1 -3.98%
CC(C)CCN1CCN(C2CCN(c3ccc4c(c3)OCO4)CC2)CC1CCO (configuration not stated) -10.5%
Cc1cccc(/C=N/NC(=O)NC23CC4CC(CC(C4)C2)C3)n1 -19.3%
c1ccc(Oc2ncnc3ccccc23)cc1 -23.6%
CC(Oc1ccc(C(=O)c2ccc(F)cc2)cc1)C(=O)N1CCOCC1 (configuration not stated) -25.3%
C=CCn1c2ccccc2c2nnc(SCC(=O)NC(C(=O)OC)C(C)C)nc21 (configuration not stated) -32.4%
Cc1ccc(NC(=O)CSc2nc3ccccc3c3nc(CCn4c(C)nc5ccccc54)nn23)cc1F -14.4%
COC(=O)Cc1ccc(NC(=S)NC(C)(C)C)cc1 -5.89%

Potency, active:
COc1cccc2c1C(=N)c1c(O)c3c(c(O)c1C2=O)CC(O)(C(C)=O)CC3OC1CC(N)C(O)C(C)O1 (configuration not stated) 3.98 µM
CN(CCO)C1=NS(=O)(=O)c2cc([N+](=O)[O-])ccc21 28.2 µM
O=C1c2ccc3c4c(ccc(c24)C(=O)N1CCCCO)C(=O)N(CCCCO)C3=O 20 µM
CC(=O)Nc1sc2c(c1-c1nc3ccccc3s1)CCN(C(C)C)C2 3.55 µM
Nc1cccc(N2C(=O)c3cccc4c(N)ccc(c34)C2=O)c1 39.8 µM
